Experimental data: ChEMBL document CHEMBL1157539, “Thousands of chemical starting points for antimalarial lead identification” (Nature, 2010)

Experiments:
Type in all cases: functional
[1] = test system: Plasmodium falciparum; assay: GSK_TCMDC: Inhibition of Plasmodium falciparum 3D7 in whole red blood cells, using parasite LDH activity as an index of growth. Test compounds present at 2uM
[2] = test system: Plasmodium falciparum; assay: GSK_TCMDC: Inhibition of Plasmodium falciparum Dd2 in whole red blood cells, using parasite LDH activity as an index of growth. Test compounds present at 2uM
[3] = test system: HepG2; assay: GSK_TCMDC: Percent inhibition of human HepG2 cell line. Test compounds present at 10uM.

SMILES | Inhibition [1] | Inhibition [2] | Inhibition [3]
O=C(c1ccc(-c2cccc(-c3nc4cc(C(F)(F)F)ccc4[nH]3)c2)cc1)N1CCCCC1CN1CCC(O)C1 (stereo not given) | 100% | 98% | 29%
Cc1cc2nc(-c3ccc(C(=O)NC4CCN(Cc5ccccc5)CC4)cc3)[nH]c2cc1C | 93% | 99% | 0%
CCOc1ccc(-c2nc(NC(=O)Cc3cccc(OC)c3)sc2C)cc1 | 97% | 28% | 15%
CN1CCC(NCc2cccc(-c3ccc(S(=O)(=O)NCCN4CCCC4)c(F)c3)c2)CC1.O=C(O)C(F)(F)F | 91% | 0% | 14%
Cl.Clc1ccc2c(N3CCN(CCN4CCN(c5ccnc6cc(Cl)ccc56)CC4)CC3)ccnc2c1 | 99% | 100% | 10%
Cc1ccc(Cl)c2sc(N3CCN(C(=O)c4ccc([N+](=O)[O-])o4)CC3)nc12 | 97% | 94% | 21%
Cc1ccc(CNC(=O)[C@H](Cc2ccccc2)Nc2ccnc(NCC3CCCCC3)n2)cc1.O=C(O)C(F)(F)F | 92% | 61% | 84%
Br.CCSc1ccccc1CON1C(=N)N=C(N)NC1(C)C | 96% | 10% | 62%
CC(C)CNC(=O)c1ccnc(-c2ccc(CNCCCc3ccccc3)cc2)c1.O=C(O)C(F)(F)F | 99% | 22% | 12%
CC(C)CN1C(=O)c2ccccc2C(C(=O)Nc2cccc(C#N)c2)C1c1cccs1 (stereo not given) | 100% | 100% | 11%
COc1ccc(C2(CNCC(O)c3cccc([N+](=O)[O-])c3)CCCCC2)cc1OC.Cl (stereo not given) | 95% | 85% | 0%
COc1cc(-c2nc(-c3ccccc3)c(-c3ccccc3)[nH]2)ccc1OCCN(C)C | 100% | 100% | 0%
O=C(Nc1ccccc1)N(Cc1cccc(-c2ccc(CNC3CCCC3)cc2)c1)C1CCN(Cc2ccccc2)CC1.O=C(O)C(F)(F)F | 100% | 96% | 100%
Cc1c(C2CCN(CCCCNC(=O)c3ccc(-c4ccc(C#N)cc4)cc3)CC2)c2ccccc2n1CCO | 96% | 99% | 28%
CCNC1=NC2=C(CC(C(C)(C)C)CC2)C2(CCC(C(C)(C)C)CC2)S1.Cl (stereo not given) | 99% | 99% | 40%
O=C(Nc1ccccc1F)NC1CCN(c2ccnc(Nc3ccc(F)cc3)n2)C1 (stereo not given) | 95% | 74% | 0%
CCCCCCCCCCS(=O)(=O)N[C@H](COCc1cccc(Oc2ccccc2)c1)COP(=O)([O-])OC.[Li+] | 87% | 0% | 0%
Cc1cc(C)c(S(=O)(=O)N2CCCCC(c3cccc(C(F)(F)F)c3)=N2)c(C)c1 | 94% | 95% | 0%
O=C(NCCN1CCCC1)c1cccc(-c2ccc(-c3nc4cc(F)ccc4[nH]3)cc2)c1 | 99% | 85% | 33%
CCNS(=O)(=O)c1ccc(Oc2ccc([N+](=O)[O-])cc2)cc1 | 94% | 85% | 1%
COc1cc(NC(=O)/C=C/c2ccc(-c3ccccc3)cc2)ccc1OCCN(C(C)C)C(C)C.Cl | 94% | 62% | 58%
COc1ccc(C=C2SC(=N)N(c3ccccc3OC)C2=O)cc1 | 97% | 95% | 47%
O=C(Cc1ccccc1)NC(CCN1CCC(O)(c2cccc(C(F)(F)F)c2)CC1)c1ccc(Cl)c(Cl)c1 (stereo not given) | 96% | 32% | 25%
CC(=O)Nc1cccc(CNCc2ccc(-c3cnc(N4CCCC(C)(C)C4)nc3)cc2)c1.O=CO | 93% | 75% | 10%
Oc1cccc(-c2nc(-c3cccc(I)c3)c(-c3ccc(-c4nc(-c5cccc(O)c5)[nH]c4-c4cccc(I)c4)cc3)[nH]2)c1 | 96% | 66% | 0%
Nc1ncnc2cc(-c3cccc(NC(=O)Nc4ccccc4)c3)sc12 | 94% | 33% | 4%
Br.CCCCCCCNCCNc1cc(C)nc2ccccc12 | 100% | 99% | 58%
COc1ccc(C(C)Nc2nc(N)c3cc(OC)c(OC)cc3n2)cc1.Cl (stereo not given) | 100% | 28% | 23%
CCOc1ccc(OCC)c(N2CCN(CCCCNC(=O)c3ccc(NC(=O)c4ccc(Cl)cc4)cc3)CC2)c1 | 97% | 40% | 13%
O=C(Nc1ccc(Cn2ncc(N3CCCNCC3)c(Cl)c2=O)cc1)Nc1ccc(F)cc1[N+](=O)[O-] | 90% | 0% | 11%
